PubChem BioAssay AID504466 (National Center for Advancing Translational Sciences (NCATS), 2011)
Among all 330,000 compounds or so, about 4,200 (1.3%) were called active. Where a call stands in place of a potency, no number is given. About 6% were inconclusive and are not listed. The call rests on the fitted dose curve; in most records, active means well fitted activation curve with a large enough effect; inconclusive means small, poorly fitted or top-dose-only effect; inactive means no such curve, though single readings can be large or run the other way. This excerpt belongs to a sample that is enriched for actives.

Experiment: qHTS screen for small molecules that induce genotoxicity in human embryonic kidney (HEK293T) cells expressing luciferase-tagged ELG1; further: nearly all actives have a fitted effect of over 60% in size
Conditions: HEK293T ELG1-luciferase reporter, luminescence, 16 h; series mostly up to 46 µM
Outline: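 DMSO vehicle served as control against compound-treated ELG1-luciferase HEK293T cells; exposure lasted 16 hr at 37 °C and 5% CO2, followed by ONE-Glo luminescence detection after 30 min.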
Potency means the concentration at half of the fitted maximal effect.

Structure (SMILES) | Potency
Cn1c(SCC(=O)N2CCCC2)nnc1-c1cccs1 | inactive
C/C=C/c1ccc(OCC(=O)NNC(=O)CN(C)S(=O)(=O)c2ccc(C)cc2)c(OC)c1 | inactive
O=C(Nc1cc(S(=O)(=O)N2CCOCC2)ccc1N1CCOCC1)c1c(F)cccc1Cl | inactive
Cc1cccc(-c2noc(CCC(=O)NC3CCCC3)n2)c1 | inactive
CSc1ccccc1NC(=O)c1cc(C2CC2)on1 | 23.1 µM (active)
C[C@H](CO)N1C[C@H](C)[C@@H](CN(C)C(=O)NC2CCCCC2)Oc2ccc(NC(=O)c3ccncc3)cc2C1=O | inactive
Clc1cccc(N=C2NN=C(c3ccc4c(c3)OCCO4)CS2)c1 | 2.31 µM (active)
COc1ccc(-c2nnc(SCc3cccnc3)o2)cc1 | inactive
O=C(CSCc1cccs1)N1CCCC1 | 16.4 µM (active)
COc1ccc(-c2n[nH]c(C)c2-c2ccccc2OC)c(O)c1 | inactive
Cc1ccc(-n2nc3ccc(NC(=O)/C=C/c4ccco4)cc3n2)cc1C | inactive
O=C(Nc1ccccc1)c1ccc2c(c1)OCCCO2 | 0.517 µM (active)
O=C(NC(=O)c1ccccc1)Nc1ccccc1O | 1.83 µM (active)
Cc1ccc(S(=O)(=O)Nc2ccc(F)c(S(=O)(=O)N3CCOCC3)c2)cc1 | inactive
O=C(NCCS(=O)(=O)NCc1ccc(F)cc1)c1ccccc1 | inactive
Cc1noc(C)c1COc1ccc(C(=O)NCCOc2ccccc2)cc1 | inactive
COc1ccccc1CSc1ncc(-c2ccc([N+](=O)[O-])cc2)[nH]1 | inactive
C/C(=N\O)C1(C)N(O)C(C)(C)C(c2ccc(Br)cc2)=[N+]1[O-] (centres undefined) | inactive
COc1ccc(OC)c(-c2csc(NC(=O)COC(=O)C3CC3)n2)c1 | inactive
O=C(CC1SC(N2CCOCC2)=NC1=O)Nc1ccccc1F (centres undefined) | inactive
COC(=O)C1CCN(C(=O)COC(=O)c2cc(S(=O)(=O)N3CCOCC3)ccc2C)CC1 | inactive
O=C(COC(=O)c1ccccc1)Nc1ccccc1Sc1ccccc1 | inactive
O=C(Nc1cccc(S(=O)(=O)NC2=NCCC2)c1)c1ccc(F)cc1F | inactive
CCCN=C1N(C)C[C@@H]2[C@@H]3C(=O)N(Cc4ccccc4)C(=O)[C@@H]3[C@](C)(C(=O)OC)N12 | inactive
O=C(OCC(=O)N1CCN(C(=O)c2ccco2)CC1)c1c(Cl)cccc1Cl | inactive

Structure (SMILES) | Potency
Cc1ccc(-c2cc(C(=O)N3CCc4ccccc4C3)no2)cc1 | inactive
COc1ccc(-c2csc3nc(-c4ccccc4F)oc(=O)c23)cc1OC | inactive
O=C1/C(=C/c2cccs2)CCc2ccccc21 | 8.2 µM (active)
CCN(C(=O)COC(=O)CCC(=O)c1cccs1)C1CCCCC1 | inactive
C/C(=N\NC(=O)c1ccoc1C)c1ccccc1O | 18.3 µM (active)
Cc1c(Cl)cnc(NC(=O)COC(=O)C2CCCC2)c1Cl | inactive
O=C(COC(=O)COc1cccc(F)c1)NCC1CCCCC1 | inactive
CCOC(=O)C1CCCN(C(=O)CSc2nnc3nc(C)cc(C)n23)C1 (centres undefined) | inactive
CCOC(=O)N1CCN(C(=O)COc2ccc3oc4c(c3c2)CCCC4)CC1 | inactive
N#CCC(=O)Nc1ccc(C(=O)OCC(=O)Nc2sc3c(c2C#N)CCCC3)cc1 | inactive
O=C(OCC(=O)N1CCCCCC1)c1ccc(Br)c(S(=O)(=O)N2CCOCC2)c1 | inactive
O=C1CSc2ccc(C(=O)NCc3ccccn3)cc2N1 | inactive
COc1ccc(S(=O)(=O)N2CCN(c3cnccn3)CC2)cc1 | inactive
COc1ccc(-c2csc(NC(=O)COC(=O)Cc3ccc(Cl)cc3Cl)n2)cc1 | 23.1 µM (active)
CC1(C)C(c2cccs2)=[N+]([O-])C2(CCCCC2=O)N1O (centres undefined) | inactive
Cc1cc(=O)oc2cc(NC(=O)C(C)Oc3ccccc3)ccc12 (centres undefined) | inactive
C[C@H](CO)N1C[C@H](C)[C@H](CN(C)C(=O)Nc2ccc(C(F)(F)F)cc2)Oc2c(NC(=O)c3ccncc3)cccc2C1=O | inactive
O=c1c2ccccc2nc(N/N=C/c2ccccc2)n1O | inactive
Cc1nn2c(=O)cc(COC(=O)c3ccc(NC(=O)C(C)(C)C)cc3)nc2s1 | inactive
CC(=O)Nc1cccc(Nc2nc(-c3cccs3)nc3ccccc23)c1 | inactive
N=c1oc2ccccc2cc1C(=O)NCc1ccccc1 | inactive
C=CC(COCc1ccccc1)N(CC(=O)OC)S(=O)(=O)c1cc(Br)ccc1OC (centres undefined) | inactive
Cc1cc(NC(=O)COC(=O)/C=C/c2ccc(C)o2)no1 | inactive
O=C(CSc1ccc(-c2ccc(F)cc2)nn1)Nc1ccc2c(c1)OCCO2 | inactive
COc1ccc2nc(SCc3ccccc3)nc(C)c2c1 | 3.66 µM (active)

Structure (SMILES) | Potency
Clc1ccccc1SCc1nc2ccccc2[nH]1 | inactive
COC(=O)c1c(NC(C)=O)sc(C(=O)Nc2ccccc2OC)c1C | inactive
Cn1ccnc1SCC(=O)Nc1ccc2c(c1)OCCO2 | 9.2 µM (active)
O=C1N[C@H](Cc2c[nH]c3ccccc23)COC(=O)[C@H](Cc2ccc(F)cc2)C/C=C\C[C@H]1CC(=O)N(CCO)Cc1ccccc1 | inactive
C=CC[C@@H](CC(=O)NCCO)C(=O)N[C@H](C)COC(=O)[C@@H](CC=C)CC(=O)OC(C)(C)C | inactive
CCN(c1ccccc1)S(=O)(=O)c1cccc(C(=O)NCc2ccccc2CN2CCOCC2)c1 | inactive
CC(C)Sc1ncnc2c1cnn2-c1ccccc1 | 8.2 µM (active)
NS(=O)(=O)c1ccc(CNC(=S)NC(=O)c2ccco2)cc1 | inactive
O=C(COC(=O)c1ccc2c(c1)OCCO2)NCc1ccccc1Cl | inactive
CCC(C(=O)OC)n1cnc2c(oc3ccccc32)c1=O (centres undefined) | inactive
CC(=O)Nc1ccc(Nc2c3ccccc3nc3ccccc23)cc1 | 13 µM (active)
O=C(NC(=S)Nc1ccc(Br)cc1F)C1CCCCC1 | inactive
Cc1ccc2c(c1)C1C[N+](C)(CC(=O)c3ccccc3)CCC1N2C(=O)c1ccccc1Cl (centres undefined) | inactive
COc1ccc2nc(NC(=O)[C@@H]3CCCN3C(=O)c3cccs3)sc2c1 | inactive
Cc1c(C(=O)Nc2ccccn2)oc2ccc(Br)cc12 | 9.2 µM (active)
COc1ccc(CCOC2OC(CO)C(OC(=O)/C=C/c3ccc(O)c(OC)c3)C(O[C@H]3O[C@@H](C)[C@H](O)[C@@H](O)[C@H]3O)C2O)cc1O (some centres undefined) | inactive
Cc1nc2ccc(NC(=O)c3cccc(S(=O)(=O)N4CCOCC4)c3)cc2s1 | inactive
CC1(c2ccccc2)NC(=O)N(CC(=O)N2CC(=O)Nc3ccccc32)C1=O (centres undefined) | inactive
O=C(C[C@@H]1C/C=C\CCC(=O)OC[C@@H]2CCCN2C1=O)NCCO | inactive
Cc1ccccc1Nc1nc(N)nc(CSc2ccccc2)n1 | 9.2 µM (active)
O=C(Nc1nc2cc3c(cc2s1)OCCO3)c1cccc(S(=O)(=O)N2CCOCC2)c1 | inactive
CS(=O)(=O)c1ccc2nc(NC(=O)c3ccc(Cl)nc3)sc2c1 | inactive
CC(C)C(=O)Nc1ccc2oc(=O)ccc2c1 | inactive
COc1ccc(-c2nc(-c3ccccc3)no2)c(OC)c1 | 0.058 µM (active)
COCCN(CCOC)S(=O)(=O)NC[C@H]1O[C@@H](n2cnc3c(N)ncnc32)[C@H](O)[C@@H]1O | inactive

Structure (SMILES) | Potency
CCCCNC(=O)C(C)N(CCN(C)C)C(=O)CCCCCN1C(=O)NC(c2ccc(Cl)cc2)C(C(=O)OCc2ccccc2)=C1C (centres undefined) | inactive
CCn1nc(C(=O)NNS(=O)(=O)c2cc(/C=C/C(=O)O)cc(OC)c2OC)c2ccccc2c1=O | inactive
CSc1ncccc1C(=O)Nc1cccc(S(=O)(=O)N2CCOCC2)c1 | inactive
C[C@H](CO)N1C[C@H](C)[C@H](CN(C)CC2CC2)Oc2ccc(NC(=O)CCN3CCOCC3)cc2C1=O | inactive
Cc1cccc(C)c1OCCN1CCOCC1 | inactive
Cc1ccc(OCCCC(=O)N2CCOCC2)c(C)c1 | 20.6 µM (active)
Cn1c(=O)n(C)c2cc(S(=O)(=O)Nc3ccc(F)cc3)ccc21 | inactive
COc1ccc(C(=O)NC(=S)Nc2ccc(Cl)cn2)cc1OC | inactive
O=C(Nc1ccncc1)c1cc2ccccc2o1 | inactive
O=C(COC(=O)c1cccnc1Cl)Nc1ccc(S(=O)(=O)N2CCOCC2)cc1 | inactive
Cc1ccnc(NC(=O)CCNS(=O)(=O)c2ccc(C)c(C)c2)c1 | 1.64 µM (active)
Cc1nn(C)cc1N1C(=O)c2cccc3c(N)ccc(c23)C1=O | inactive
Cc1cccc(NC(=O)c2ccc(S(=O)(=O)N(C)c3ccccc3)cc2)n1 | inactive
S=c1[nH]c(-c2cccs2)cn1-c1ccccc1 | inactive
Clc1ccc2nc(CSc3ccccc3)cn2c1 | 0.82 µM (active)
Cc1c(NC(=O)CN(C)CC(=O)Nc2ccc(F)c(F)c2F)c(=O)n(-c2ccccc2)n1C | inactive
COc1ccc2nc(NC(=O)NC3CCCCC3)sc2c1 | inactive
Cc1cc(N=Nc2ccc3ccccc3c2)ccc1O | 7.3 µM (active)
O=C(Nc1cc(S(=O)(=O)Nc2ccc(Cl)cc2)ccc1O)c1ccc(F)cc1F | inactive
O=C(NCc1cccnc1)c1cccc(-c2cc3ccccc3oc2=O)c1 | inactive
CCCc1cc(C(=O)Nc2ccc(C(=O)OC)cc2)cs1 | inactive
O=C1NC[C@@H](c2ccccc2)OC(=O)[C@H](Cc2ccc(F)cc2)CC/C=C/C[C@H]1CC(=O)N(CCO)Cc1ccccc1 | inactive
CN(CCc1ccccc1)C(=O)c1cccc(NC(=O)Cc2ccc([N+](=O)[O-])cc2)c1 | inactive
C[C@@H]1C(c2ccc(F)cc2)=NN(c2ccc(Br)cc2)[C@H]1C(=O)N1CCOC1=O | inactive
O=C(CNC(=O)c1ccccc1F)c1ccc(Br)cc1 | 5.17 µM (active)

Structure (SMILES) | Potency
O=C(CSc1ccc(-c2ccc(-n3cccn3)cc2)nn1)Nc1ccc([N+](=O)[O-])cc1 | 18.3 µM (active)
Cc1ccc(NC(=O)Cn2cnc3c(OCc4ccccc4)ncnc32)cc1C | inactive
Cc1ccnc(NC(=O)c2ccco2)n1 | inactive
c1ccc(CN2CCC(N=C3NN=C(c4ccc5c(c4)OCCO5)CS3)CC2)cc1 | inactive
O=C1c2ccccc2[C@@H]2C[C@@H](O)[C@H](Nc3ccccc3Cl)CCN12 | inactive
CC(=O)C1(C)N(O)C(C)(C)C(c2cccs2)=[N+]1[O-] (centres undefined) | 0.082 µM (active)
CN(C(=O)COC(=O)c1cc(=O)[nH]c2ccccc12)C1CCCCC1 | inactive
CCOC(=O)c1cnc(SCc2nc(N)nc(Nc3ccc(OC)cc3)n2)nc1N | inactive
CC[C@]1(C(=O)OC)[C@H]2C(=O)N(Cc3ccccc3)C(=O)[C@H]2[C@H]2CN=C(SCc3ccc(C#N)cc3)N21 | inactive
Cc1cc(OCc2cc(C(=O)NCc3cc(C(C)C)no3)no2)cc(C)c1Cl | 3.66 µM (active)
O=C(COC(=O)c1ccc(Br)o1)NC12CC3CC(CC(C3)C1)C2 | inactive
CN(C)C(=O)CCc1ccc2c3c([nH]c2c1)[C@]1(C)[C@@H](C(=O)N2CCCCC2)C[C@H](CC(=O)NCCC2=CCCCC2)C(=O)N1CC3 | inactive
COc1ccc(N(Cc2ccccc2)S(=O)(=O)c2cccc(C(=O)O)c2)cc1 | inactive
COC(=O)CSc1nnc(-c2cccnc2)o1 | inactive
NC(=O)c1c(NC(=O)c2ccccc2)sc2c1CCCC2 | 8.2 µM (active)
COc1ccc(NC(=O)N(C)C[C@H]2Oc3ccc(NC(=O)C4CC4)cc3C(=O)N([C@H](C)CO)C[C@@H]2C)cc1 | inactive
COc1cccc(C(=O)Nc2nc3ccc(S(C)(=O)=O)cc3s2)c1 | inactive
CC(=O)c1c(OCC(=O)N(C)C2CCCCC2)ccc2c(C)cc(=O)oc12 | inactive
CCN(CC)CCCNC(=O)COc1ccc2oc3c(c2c1)CCCC3 | inactive
Cc1noc(C)c1S(=O)(=O)N(C)C[C@H]1Oc2ccc(NC(=O)C3CC3)cc2C(=O)N([C@H](C)CO)C[C@@H]1C | inactive
CC(Sc1ccccc1F)C(=O)Nc1cccc(S(=O)(=O)N2CCOCC2)c1 (centres undefined) | inactive
COC(=O)c1oc2ccc(Br)cc2c1NC(C)=O | inactive
CC(=O)Nc1ccc(S(=O)(=O)NCCC(=O)N2CCN(c3ccccc3Cl)CC2)cc1 | inactive
COc1c(O)cc2oc(-c3ccc(O)c(O)c3)cc(=O)c2c1O | 20.6 µM (active)
